SMILES strings stand for the structures. The panel holds about 83,000 compounds, 20% with a hit somewhere; the sample as a whole holds those more often.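 Results are percent growth after 48 hours of single-concentration exposure. 100 means growth as in untreated cells, lower positive values show inhibition; negative values down to -100 show cell death.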 A number with no mark means an inactive call. The source made the active and inactive calls. Rule for the calls: active = growth percent below 10; inactive = the rest.

The experiment deals with LOX IMVI melanoma. Briefly: NCI-60 one-dose screen, 48 h (100 = growth as untreated, 0 = no growth, -100 = all killed). To be noted: 10 µM unless noted.
For `CC(=O)Nc1nc(C(=O)N2N=C(C)/C(=C/c3cccs3)C2=O)cs1`, the growth was 98%.

In the case of `CN1C(=O)[C@H]2c3c1cccc3[C@@]13NC(=O)O[C@H]1[C@H](CCC3(C)C)C2(C)C`, the growth is 100%.

As to `CC(=O)C1CCC(C)=CC1=O` (stereo not drawn), the growth is 94%.

Consider `COc1cccc(-n2cc(-c3nc(Cl)c4ccccc4n3)nn2)c1`, for which the growth was 109%.

As for `Nc1c(C(=O)Nc2cccc(Cl)c2Cl)sc2nc3c(cc12)C(=O)CCC3`, the growth is 95.5%.

`COc1cc(/C=C2\CCCC3=C2NC(C)=NC3c2cc(OC)c(OC)c(OC)c2)cc(OC)c1OC` (stereo not drawn): the growth is -41.2% (active).

`O=c1[nH]c(-c2cn(-c3ccc(Cl)cc3)nn2)nc2ccccc12`: the growth was 90.8%.

As to `CC/C(=C(\c1ccc(O)cc1)c1ccc(OCCN(C)CCN(C)C(=O)CCC(=O)c2c(C)[nH]c(/C=C3\N=C(c4ccc[nH]4)C=C3OC)c2C)cc1)c1ccccc1`, the growth was 33.6%.

As to `Cc1cc(Nc2nc(-c3ccncc3)nc3ccccc23)n[nH]1`, the growth is 62.7%.

Consider `COc1cc(C2C=C(C)N=C3SC=CN32)cc(OC)c1OC` (stereo not drawn), for which the growth is 97.8%.

As to `COC1=CC(c2ccc[nH]2)=N/C1=C\c1[nH]c(C)c(C(=O)CCC(=O)Oc2ccc3c(c2)CCC2C3CC[C@]3(C)[C@@H](O)CC[C@@H]23)c1C` (stereo partly drawn), the growth is -81.7% (active).

Take `Cc1ccc(Cn2c(-c3nonc3N)nc3ccccc32)cc1`: the growth is 71.7%.

On to `O=C(Nc1ccccc1)OCC1OCOC(COC(=O)Nc2ccccc2)C1OC(=O)Nc1ccccc1` (stereo not drawn), for which the growth is 29.7%.

For the origin of these results see PubChem BioAssay (NCI).
